Columns and labels:
Assay in all cases: PBM binding z-score (relative to random genomic background probes); higher = stronger binding; sequences stand for … in GC…GCGATTGACAGCGTAGAATGAAGG
[1] = tested on: RARb homodimer (NR concentration 270 nM)
Outline: (§1)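 Binding z-scores were set against random background probes. The data came from custom Agilent 4×180K protein-binding microarrays carrying double-stranded probes with 34-nt variable regions, incubated 1 h with ligand-free nuclear receptor dimers. Partner-specific antibodies detected binding, and scanned fluorescence was regression-normalized.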

[2] = tested on: RARg:RXRa (NR concentration 270 nM, RXRa partner concentration 90 nM)
Outline: as §1

[3] = tested on: RARg homodimer (NR concentration 270 nM)
Outline: as §1

[4] = tested on: RXRa DBDmut IVT, anti-RXR (DBD mutation: RXRa K156A/R161A, NR concentration 90 nM)
Outline: as §1

[5] = tested on: RXRa homodimer (NR concentration 180 nM)
Outline: as §1

[6] = tested on: THRa:RXRa (NR concentration 90 nM, RXRa partner concentration 90 nM)
Outline: as §1

[7] = tested on: THRa homodimer (NR concentration 90 nM)
Outline: as §1

[8] = tested on: VDR homodimer (NR concentration 270 nM)
Outline: as §1

Sequence | PBM binding z-score [1] | PBM binding z-score [2] | PBM binding z-score [3] | PBM binding z-score [4] | PBM binding z-score [5] | PBM binding z-score [6] | PBM binding z-score [7] | PBM binding z-score [8]
CCTACTGGGCCATTCAGAGGTCCTTGATCATATG | 0.208 | -0.0281 | -0.184 | -0.26 | -0.29 | -0.305 | -0.128 | -0.336
TCATATAGGTAAACCGGTGAAAGTCCGTAAGTTA | 0.357 | 0.195 | 0.0982 | 1.45 | 0.746 | 0.262 | 0.203 | 0.541
ATCTCTAGGTAATACTCAGTTCAGTGAAGAACGC | 1.14 | 0.732 | 0.671 | 0.98 | 0.582 | 1.37 | 1.33 | 1.89
TCTTGTCGATCAACAGGAGGTTAAGAAAGATCGA | 0.439 | 0.322 | 0.198 | 0.168 | 0.805 | 0.59 | -0.736 | -0.499
TCTCGGACGACACGAAGGTCAGAGCTTTCCAGAG | 3.12 | 2.49 | 2.65 | 0.495 | 2 | 1.53 | 0.0855 | 0.189
CCGACTGGGGCAAGTTTACCATAACGCACAGCCA | 0.697 | 0.446 | 0.667 | 0.533 | 0.261 | -0.0579 | -0.484 | 0.132
TCGTGTAGATCAATAGAGGTTAAGAAAGTGCGCT | 1.47 | 0.551 | 0.428 | 0.621 | 1.23 | 2.09 | -0.291 | 0.428
CGTCCAAGGTCATCGGAGGTCAGTGAAGACAGAT | 5.43 | 7.31 | 7.72 | 4.24 | 6.83 | 5.45 | 3.48 | 5.07
CGTCAAAGTTCAACTAACGTAACGTAAAGCACGC | 4.09 | 5.71 | 6.79 | 4.56 | 4.65 | 1.97 | 0.0138 | 3.38
TCAGACAGGTGAAGGTAACCCAGGTACGCAGTCG | 1.25 | 0.745 | 0.803 | 0.992 | 1.29 | 1.48 | 0.57 | 0.454
CATACAGGGTCAGCTAGGCCAGACTAGGGACGGC | 3.19 | 4.5 | 4.67 | 1.37 | 3.99 | 3.16 | 1.06 | 1.2
ATCTCGAGGTAAAAGTTCAGTGAATCCCGAGGAT | 2.35 | 2.35 | 1.86 | 0.47 | 2.58 | 1.99 | 0.159 | 0.883
GCTTGTAGATCAAGATTAAGAAAGACTAAGCTAA | -1.07 | -0.362 | -0.206 | -0.488 | -0.324 | -0.364 | -0.81 | -0.356
CCGACTGGGGCAGAAAGGTTACGATACCATCCGG | 2.38 | 1.96 | 1.37 | -0.562 | 2.09 | 1.15 | -0.229 | -0.0227
CCGATTGGGGCAAAGGTTACCATACTCAGTACGA | 2.03 | 3.52 | 1.64 | 0.678 | 3.76 | 1.84 | -0.136 | 0.0147
TGTCAAAGTTCAAAGGTAAAGTAAGTATCCACAC | 3.74 | 6.33 | 6.06 | 4.16 | 7 | 3.08 | -0.134 | 3.53
CCGGCTGGGGCAAAGGTTACCATACTCAGTACGA | 2.25 | 3.68 | 1.69 | -0.158 | 3.6 | 1.77 | -0.377 | -0.169
CGAAGTAGGTCAGAACAGGACAGTGAAGGATGAT | 2.04 | 2.23 | 3.23 | 0.286 | 1.37 | 3.52 | 0.146 | 0.1
ACTAGCAGGCCAAGTTTAGGTCACTCAAACAAAG | 2.6 | 3 | 2.44 | 0.0394 | 0.727 | 3.43 | 2.59 | 0.966
CAAACTGGGTCACGAAAGGTCAAAGTCGAATGAC | 5.73 | 7.84 | 8.05 | 2.44 | 8.52 | 5.02 | 1.75 | 3.72
CGTCCAAGGTCAAGGTCAGTGCAAGAGACTCGAA | 5.45 | 6.95 | 7.95 | 3.52 | 6.56 | 4.21 | 3.91 | 3.18
TCGAGTAGGTTAGGGGCATTCGGAATGGCGTCGA | 0.742 | 0.5 | -0.0301 | 0.0579 | 0.52 | 0.777 | 0.132 | 0.956
CGAACGAGGGCATGAGTTGATAGCCAATGCCGAT | 0.853 | 1.34 | 1.88 | 2.3 | 1 | 1.24 | -0.039 | 1.56
ATCGGAAGGTCGTGAGGTGAGTATACAGAAAGGC | 2.27 | 3.03 | 2.55 | 0.762 | 3.05 | 2.83 | 1.76 | 1.04
TCTATTAGTTGAAGGGCAACCAACGAGTCCGTTT | 1.4 | 0.447 | 0.495 | 1.46 | 0.529 | 0.101 | 0.123 | 0.984
ACTAGCAGGCCAAGGTTGGGTCACTCAAACAAAG | 2.3 | 1.64 | 1.36 | -0.829 | 0.638 | 2.04 | 0.571 | 0.0121
ATTAGCAGGCCAAGGGTCACTCAAGATTAGTCCG | 3.64 | 4.22 | 3.71 | 0.43 | 4.3 | 2.7 | 0.321 | 0.941
CAAACTAGGTCACGGGAAGGTCAAAGTCCGCATG | 5.63 | 8.25 | 7.46 | 2.31 | 6.72 | 4.73 | 3.09 | 3.1
TGAATGAGCTTATAAGATCAGGGAACGTTGCAAA | -1.21 | -0.305 | -0.288 | -1.2 | -0.211 | -0.371 | -1.18 | -0.577
